Source: ChEMBL document CHEMBL1157539, “Thousands of chemical starting points for antimalarial lead identification” (Nature, 2010)

Experiments:
Format in all cases: functional
Plasmodium falciparum [1] = assay: GSK_TCMDC: Inhibition of Plasmodium falciparum 3D7 in whole red blood cells, using parasite LDH activity as an index of growth. Test compounds present at 2uM
Plasmodium falciparum [2] = assay: GSK_TCMDC: Inhibition of Plasmodium falciparum Dd2 in whole red blood cells, using parasite LDH activity as an index of growth. Test compounds present at 2uM
HepG2 = assay: GSK_TCMDC: Percent inhibition of human HepG2 cell line. Test compounds present at 10uM.

| SMILES | Inhibition (Plasmodium falciparum [1]) | Inhibition (Plasmodium falciparum [2]) | Inhibition (HepG2) |
| --- | --- | --- | --- |
| CCOC(=O)N1NC(=O)N(c2ccccc2)C1(c1ccccc1)c1ccccc1 | 96% | 82% | 5% |
| COc1ccc(CCN2CCC(CN(C)Cc3cnn(-c4ccccc4)c3)CC2)cc1 | 90% | 5% | 25% |
| Cn1nc(C(F)(F)F)c(-c2ccc(F)cc2)c1NC(=O)Nc1ccc(F)cc1F | 100% | 98% | 11% |
| Cc1noc(-c2ccc3c(c2)CCN(CCC2CCC(NC(=O)/C=C/c4ccc(F)cc4)CC2)CC3)n1.Cl (stereo not given) | 91% | 39% | 44% |
| COc1cccc2c(NN=Cc3ccccc3F)ccnc12 | 96% | 37% | 6% |
| CN(CCCCCN1CCC(NC(=O)Nc2ccc(Oc3ccccc3)cc2)C1)C(=O)/C=C/c1ccc(Cl)c(Cl)c1 (stereo not given) | 98% | 14% | 50% |
| Cc1ccc(OCC2CCN(c3ncc(C(=O)NC4CC4)cc3Cl)CC2)cc1 | 88% | 72% | 2% |
| Cc1cccc2nc(-c3ccc(-c4ccc(CNCCNC(=O)c5ccnn5C)cc4)s3)[nH]c12.O=C(O)C(F)(F)F | 100% | 97% | 20% |
| Cc1cccc2nc(-c3ccc(-c4ccc(NC(=O)Nc5ccc(Cl)cc5)cc4)cc3)[nH]c12 | 100% | 100% | 52% |
| CCOc1ccc2[nH]c(C)cc(=NN=Cc3ccccc3Cl)c2c1 | 100% | 100% | 11% |
| COc1ccc2nc(C)cc(Nc3ccc(Oc4ccc(Cl)c5ccccc45)c(Cl)c3)c2c1 | 100% | 100% | 83% |
| CCS(=O)(=O)Nc1ccc2[nH]cc(C3CCN(CCC4CCN(C(=O)/C=C/c5ccc(Cl)c(Cl)c5)CC4)CC3)c2c1 | 99% | 94% | 34% |
| N#Cc1ccc2c(c1)CN(C1CCC(NC(=O)c3cc(-c4ccc(Cl)cc4)cs3)CC1)CCC2 (stereo not given) | 100% | 99% | 36% |
| Cc1cc2c(/C=C/C(=O)NC3CCC(CCN4CCc5ccc(C#N)cc5CC4)CC3)cccc2[nH]1.Cl (stereo not given) | 95% | 39% | 16% |
| CN1CCC(NCc2cccc(-c3ccc(S(=O)(=O)NCCN4CCCC4)s3)c2)CC1.O=C(O)C(F)(F)F | 91% | 1% | 10% |
| Br.CC1(C)NC(N)=NC(=N)N1OCCSCc1cc(Cl)sc1Cl | 93% | 72% | 70% |
| CC(C)n1ncc2c3c(N)nc(N)nc3ccc21 | 98% | 6% | 64% |
| C=Cc1cc(NC(=O)N2CCc3cc(OC)c(C(F)(F)F)cc32)cc(-c2cccnc2)c1 | 92% | 20% | 7% |
| COc1cccc(CNC[C@@H](O)[C@H](Cc2ccccc2)NC(=O)c2cc3c4c(c2)c(C(C)C)cn4CCS(=O)(=O)N3C)c1.O=CO | 98% | 98% | 21% |
| Nc1nc(N)c2c(ccc3c2ccn3Cc2cccc3ccccc23)n1 | 99% | 95% | 65% |

| SMILES | Inhibition (Plasmodium falciparum [1]) | Inhibition (Plasmodium falciparum [2]) | Inhibition (HepG2) |
| --- | --- | --- | --- |
| COc1ccc(CNCc2ccsc2)cc1-c1ccc(S(=O)(=O)NCCN2CCCC2)s1.O=C(O)C(F)(F)F | 100% | 34% | 39% |
| O=C(O)c1ccc2c(c1)N(C(=O)CNCc1ccc(F)cc1)CC(=O)N2CCCc1ccccc1 | 95% | 0% | 1% |
| Cl.Oc1ccc(CCNc2nc(NCCCOc3ccccc3-c3ccc(C(F)(F)F)cc3)nc(N3CCNCC3)n2)cc1 | 100% | 49% | 64% |
| CCCC(N)C(=O)NC1CCN(c2c(F)c(N)c3c(=O)c(C(=O)O)cn4c3c2Oc2ccccc2-4)C1.Cl (stereo not given) | 98% | 98% | 66% |
| CN1CCN(CC2(Nc3nccc(NCc4ccc(Cl)cc4Cl)n3)CCCCC2)CC1 | 98% | 58% | 98% |
| COc1cc2nc(NCCc3ccccc3)nc(NCc3cnn(C)c3C)c2cc1OC | 99% | 94% | 13% |
| Cc1cccc(CN2CCC(Oc3ccc(NC(=O)c4cccs4)cc3Cl)CC2)n1.O=C(O)C(F)(F)F | 86% | 88% | 27% |
| COc1ccc(CN2CCCC(Nc3ccc(F)c(F)c3)C2)c(O)c1 (stereo not given) | 95% | 83% | 14% |
| O=C(NC1CC1)c1ccc(N2CCC(Cc3ccccc3)CC2)nc1.O=C(O)C(F)(F)F | 95% | 92% | 13% |
| Cl.Nc1cccc(C=CC(=O)N=c2cc[nH]c3ccccc23)c1 | 98% | 60% | 7% |
| O=C(NCCCCN1CCC(c2ccc3c(c2OCC2COCO2)CCCC3)CC1)c1ccc(-c2ccc(C(F)(F)F)cc2)cc1 (stereo not given) | 99% | 45% | 91% |
| CCCCCCCN(CCCCCCC)CCCC(=O)Nc1ccnc2ccc(OC)cc12.O=C(O)C(=O)O | 100% | 98% | 43% |
| CC(C)OC(=O)c1ccc(NC(=O)N[C@@H](Cc2ccc(O)cc2)C(=O)NC2CC3CCC(C2)N3Cc2ccccc2)cc1.O=C(O)C(F)(F)F (stereo not given in full) | 92% | 19% | 0% |
| Cc1nc(N)nc(N)c1Oc1cccc(Cl)c1.O=S(=O)(O)O | 94% | 0% | 49% |
| O=C(O)C(F)(F)F.Oc1ccc(CN2CCC(NCc3cccc4ccccc34)CC2)cc1 | 97% | 8% | 8% |
| COc1ccc(Nc2ccnc3cc(-c4ccccn4)ccc23)cc1OC.Cl | 91% | 26% | 14% |
| CS(=O)(=O)Cc1ccc(Nc2nccc(-c3c(-c4cccc(NC(=O)C5CCCCC5)c4)nn4ncccc34)n2)cc1 | 98% | 99% | 31% |
| CC(C)CCN1CCC(Oc2ccc(NC(=O)c3cccs3)cc2Cl)CC1.O=C(O)C(F)(F)F | 97% | 96% | 31% |
| CN1CCC(C(=O)N(Cc2ccc(-c3ccc(CNCCc4ccc(S(C)(=O)=O)cc4)cn3)cc2)C2CCN(Cc3ccccc3)CC2)CC1.O=C(O)C(F)(F)F | 100% | 95% | 11% |
| COc1ccc(Nc2ncc3c(-c4cccc(NC(=O)c5ccc(N)cc5)c4)c[nH]c3n2)cc1OC | 84% | 31% | 83% |

| SMILES | Inhibition (Plasmodium falciparum [1]) | Inhibition (Plasmodium falciparum [2]) | Inhibition (HepG2) |
| --- | --- | --- | --- |
| CCc1c(CCNCCCCCCNCCc2ccc([N+](=O)[O-])cc2)ccc(OC)c1OC.Cl | 100% | 2% | 35% |
| CS(=O)(=O)O.FC(F)(F)COc1ccc(CNCCCCCCNCc2ccc(OCC(F)(F)F)c3ccccc23)c2ccccc12 | 100% | 93% | 99% |
| CC(=O)N(C)c1ccc(C(=O)Nc2cccc(-c3cccc(-c4nc5cccc(C)c5[nH]4)c3)c2)cc1 | 89% | 30% | 11% |
| Cc1ccc(Nc2nc3cc(Nc4ccnc(Nc5ccc(CS(C)(=O)=O)cc5)n4)ccc3o2)cc1 | 99% | 66% | 54% |
| Cl.O=C(NCCCCN1CCC(c2ccc3c(c2OCCO)CCCC3)CC1)c1ccc2oc(-c3ccc(C(F)(F)F)cc3)cc2c1 | 93% | 56% | 54% |
| O=C(NCc1cccc2ccccc12)C1CCCN(C(=O)c2ccc(O)c(-c3ccc(Cl)c(Cl)c3)c2)C1 (stereo not given) | 92% | 23% | 1% |
| Clc1ccc2c(N3CCCNCC3)ccnc2c1 | 100% | 99% | 11% |
| Cc1ccc(Nc2nc(N)c3ccccc3n2)cc1.Cl | 94% | 12% | 9% |
| O=C(NC1CC1c1ccccc1)N(CCCn1ccnc1)Cc1csc(-c2ccc(CNCc3ccccc3)cc2)n1.O=C(O)C(F)(F)F (stereo not given) | 96% | 20% | 6% |
| CC(C)[C@@H](NC(=O)NC1CCC(CCN2C3CCC2CC(OC(=O)C(CO)c2ccccc2)C3)CC1)C(O)(c1ccccc1)c1ccccc1 (stereo not given in full) | 96% | 56% | 19% |
| CC[C@H](NC(=O)c1ccc(NC(=O)OC(C)(C)C)cc1)C(=O)N[C@@H](CO)C(=O)NCCCCc1ccccc1 | 98% | 94% | 0% |
| O=C(O)C(F)(F)F.c1ccc(CN2CCC(NCc3ccc(-c4ccc(CNCc5cccnc5)cn4)cc3)CC2)cc1 | 97% | 13% | 0% |
| COc1ccc(NC(=O)c2ccc(-c3nc(-c4cccc(C(F)(F)F)c4)cs3)cc2)cc1N1CCN(C)CC1 | 98% | 59% | 29% |
| Cn1cc(C2CCN(CCCCNC(=O)c3ccc(-c4ccc(C(F)(F)F)cc4)c(CO)c3)CC2)c2ccccc21 | 88% | 16% | 67% |
| O=C(O)C(F)(F)F.c1cc(CNCCN2CCNCC2)cc(-c2cccc(-c3nc4ccccc4[nH]3)c2)c1 | 89% | 1% | 11% |
| Cc1[nH]c(/C=C2\C(=O)Nc3ccc(S(=O)(=O)Cc4c(Cl)cccc4Cl)cc32)c(C)c1C(=O)N1CCC[C@@H]1CN1CCCC1 [PHA-665752] | 85% | 92% | 33% |
| Cc1ccc(C(C)C)cc1CON1C(=N)N=C(N)NC1(C)C.Cl | 94% | 92% | 66% |
| Br.Oc1cccc2c1CC(NCc1ccccc1)CC2 (stereo not given) | 90% | 24% | 4% |
| Fc1ccccc1C=NN=c1cc[nH]c2ccccc12 | 94% | 26% | 8% |
| COc1ccc(S(=O)(=O)Nc2cc(Br)cc3c2OCCC3)cc1N1CCN(C(=O)C(Cl)(Cl)Cl)CC1 | 90% | 51% | 4% |
